This is a sample that favours compounds with a hit; in the whole collection about 3.2% have one here.
ERb coact inh – inhibitors of ERβ-SRC1 coactivator interaction, primary screen, biochemical, TR-FRET, ERβ LBD, SRC-1 peptide. hit rate 1.3% among 86,000. Estrogen receptor beta (Homo sapiens), Q92731. inhibition, % at 25.6 µM. AID 633, 2007. TR-FRET ER-beta LBD / SRC1-Cy5 peptide binding; receptor agonist-loaded with 1 µM estradiol;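 active means compounds whose percent inhibition of the receptor-coactivator binding signal exceeds about 50% in the single-dose screen, limit read from the data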;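 further: 0% = receptor plus peptide wells without compound and 100% = peptide-only wells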
ERa SRC1 inh – ERα–SRC-1 coactivator interaction inhibitors, primary screen, biochemical, TR-FRET, ERα LBD, estradiol-bound | Estrogen receptor (Homo sapiens), P03372 | TR-FRET ER-alpha LBD / SRC-1 peptide | inhibition, % at 25.6 µM | hit rate 1.7% among 86,000; in the data active means inhibition above about 50%;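 further: 0% = receptor plus peptide control and 100% = peptide only without receptor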
ERa coact pot – enhancers of ERα–SRC-1 coactivator binding, primary screen, biochemical, TR-FRET, ERα LBD, low estradiol; Estrogen receptor (Homo sapiens), P03372; TR-FRET ERalpha-LBD/SRC-Cy5 coactivator binding, 2 h; 100 = basal binding, no effect; coactivator binding (% of control), % at 25.6 µM; hit rate 1.3% among 86,000; in the data active means activity above about 200%;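 further: binding measured in presence of low estradiol as agonist stimulus; 0% = peptide alone without receptor and 100% = receptor with peptide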
FAK inh – FAK kinase inhibitors, primary screen, biochemical. biochemical FAK kinase activity assay. inhibition, %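 (tested at 7 µM)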. hit rate 0.84% among 97,000; in the data active means inhibition above about 19%;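 further: 0% = DMSO and 100% = reference compound high control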
Target sequence (Q05397 whole entry, looked up): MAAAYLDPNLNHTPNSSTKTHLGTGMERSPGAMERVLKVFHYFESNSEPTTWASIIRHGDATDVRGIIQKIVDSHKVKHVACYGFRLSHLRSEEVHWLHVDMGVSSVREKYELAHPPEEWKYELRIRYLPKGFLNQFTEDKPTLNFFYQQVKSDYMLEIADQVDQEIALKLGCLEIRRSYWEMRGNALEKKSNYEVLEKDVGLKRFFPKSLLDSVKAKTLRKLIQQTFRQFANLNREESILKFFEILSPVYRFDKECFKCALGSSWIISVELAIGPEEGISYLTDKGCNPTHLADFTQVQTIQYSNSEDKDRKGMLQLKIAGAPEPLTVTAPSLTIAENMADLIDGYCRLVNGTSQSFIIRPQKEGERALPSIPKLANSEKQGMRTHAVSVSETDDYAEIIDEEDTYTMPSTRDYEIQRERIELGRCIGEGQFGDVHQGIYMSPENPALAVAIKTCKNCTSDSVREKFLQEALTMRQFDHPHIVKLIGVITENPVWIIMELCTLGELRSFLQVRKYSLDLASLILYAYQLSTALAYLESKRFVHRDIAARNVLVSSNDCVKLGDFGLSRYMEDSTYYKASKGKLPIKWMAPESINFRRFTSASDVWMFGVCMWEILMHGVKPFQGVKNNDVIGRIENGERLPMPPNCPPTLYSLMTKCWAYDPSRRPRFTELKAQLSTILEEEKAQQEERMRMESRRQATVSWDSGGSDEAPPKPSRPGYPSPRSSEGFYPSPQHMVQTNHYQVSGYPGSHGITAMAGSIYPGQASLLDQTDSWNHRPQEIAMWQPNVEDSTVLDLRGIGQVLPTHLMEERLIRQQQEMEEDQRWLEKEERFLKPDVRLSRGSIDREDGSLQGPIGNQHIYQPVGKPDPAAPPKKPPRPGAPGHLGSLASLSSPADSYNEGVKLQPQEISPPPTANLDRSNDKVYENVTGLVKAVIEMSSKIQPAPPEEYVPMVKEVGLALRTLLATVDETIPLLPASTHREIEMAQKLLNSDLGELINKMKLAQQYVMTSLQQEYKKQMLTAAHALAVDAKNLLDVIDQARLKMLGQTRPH
Active calls of the source: *; nt = no result given; [ ] = remark or other dose.

SMILES | ERb coact inh | ERa SRC1 inh | ERa coact pot | FAK inh
CSc1ncc2c(n1)-c1cc(C)ccc1SC2 | 38 | 97* | 39 | 5
Cc1cccc(NC(=O)c2cc(-c3ccco3)nc3ccccc23)n1 | 48 | 17 | 78 | -2
C=CCN1C(=O)C(Cc2ccc(OC)cc2)S/C1=N/N=C/c1ccco1 (configuration not stated) | nt | nt | nt | -1
CCC1=NN2C(=N)/C(=C\c3ccc(SCc4ccco4)o3)C(=O)N=C2S1 | 75* | 75* | 36 | -2
CN1CCN(c2ccc(C(=O)c3ccc(F)cc3)cc2)CC1 | -6 | 0 | 146 | 4
O=C(COC(=O)c1ccccc1)NCc1ccco1 | 60* | 76*[fluorescence artefact?] | 88 | 12
c1ccc(-c2nc(N3CCN(c4ccccc4)CC3)nc(-n3ccnc3)n2)cc1 | 29 | 83*[fluorescence artefact?] | 185 | 4
C=C(C)c1ccc(C(C)(C)NC(=O)N2CCN(C)CC2)cc1 | 5 | -2 | 537*[fluorescence artefact?] | 4
CCCn1cc(SCC(=O)NCc2ccc3c(c2)OCO3)c2ccccc21 | -6 | -6 | 107 | -6
COc1ccc(S(=O)(=O)N(C)CC(=O)NCc2ccco2)cc1 | 7 | 7 | 86 | 2
CCC(C)C(NC(=O)C(N)CC(C)C)C(=O)NC(CCC(=O)OCc1ccccc1)C(N)=O (configuration not stated) | -3 | -1 | 211* | 2
COCC(=O)Nc1c(C(=O)Nc2ccccc2OC)oc2ccccc12 | 10 | 5 | 213*[fluorescence artefact?] | 3
CC(C)Oc1ccc(/C(O)=C2/C(=O)C(=O)N(CCCN3CCOCC3)C2c2ccncc2)cc1 (configuration not stated) | -8 | -17 | 130 | nt
COc1ccc(-n2nnnc2SCC(=O)c2ccc3c(c2)OCCO3)cc1 | -12 | -9 | 307*[fluorescence artefact?] | -5
O=C(N/N=C/c1ccc([N+](=O)[O-])s1)c1cccc(Br)c1 | 5 | 76*[fluorescence artefact?] | 62 | 21*
COc1cc(NC(=O)Cn2nnc(-c3ccccc3N)n2)cc(OC)c1 | 0 | -8 | 113 | 1
O=C(Nc1ccc2nn(-c3ccccc3)nc2c1)c1ccc2c(c1)OCO2 | 36 | 51* | 181 | 10
Cn1nc(SCC(=O)O)sc1=S | 7 | 70*[fluorescence artefact?] | 50 | 4
CCC(=O)Nc1ccccc1Nc1cc(C#N)c(C#N)cc1[N+](=O)[O-] | 5 | 6 | 112 | nt
COc1cc(OC)cc(-n2c3nc4ccccc4nc3c3c(=O)n(CC4CCCO4)cnc32)c1 (configuration not stated) | 48 | 57*[fluorescence artefact?] | 124 | nt
CCOC(=O)c1sc(=NC(=O)c2ccc(S(=O)(=O)N3CCOCC3)cc2)n(C)c1C | 7 | 8 | 166 | nt
CCOC(=O)C1=C(N)n2c(s/c(=C\c3cccnc3)c2=O)=C(C(=O)OCC)C1c1cccnc1 (configuration not stated) | 9 | 0 | 119 | nt
Cc1ccc(C)n1-c1ccc(C(=O)O)cc1 | 46 | 54*[fluorescence artefact?] | 19 | -1
CCc1ccc2nc(SCC(=O)N3CCCCC3)c(C#N)cc2c1 | -7 | -8 | 95 | 9
CCOC(=O)c1cc2c(N)c(C(=O)c3cc(C#N)c(SC)nc3C)sc2nc1C | 31 | 69*[fluorescence artefact?] | 174 | 4
SMILES | ERb coact inh | ERa SRC1 inh | ERa coact pot | FAK inh
Cc1nn(-c2ccccc2)c2sc(C(=O)OCN3C(=O)c4ccccc4C3=O)cc12 | 34 | 60* | 109 | nt
CSc1nnc(-c2ccco2)c(-c2ccco2)n1 | 91*[fluorescence artefact?] | 90*[fluorescence artefact?] | 7 | 8
COc1ccc(-c2nnc(SCC(=O)/C(C#N)=C(\C)N)o2)cc1 | 75* | 56* | 63 | 0
C=CCn1c(SCC(=O)c2cccs2)nc2sc(C)c(C)c2c1=O | 24 | 62*[fluorescence artefact?] | 163 | 0
CCC(CC)C(=O)NCCc1ccc(OC)c(OC)c1 | 8 | 1 | 81 | -2
O=C(NCc1ccc2c(c1)OCO2)c1ccc2c(=O)n(C3CCCC3)c(=O)[nH]c2c1 | 6 | 3 | 109 | -2
O=C(C1CC1)N(CCN(Cc1ccccc1)C(=O)C1CC1)Cc1ccccc1 | nt | nt | nt | -2
CSc1nc(N2CCN(CCO)CC2)c2sc3nc(-c4ccco4)c4c(c3c2n1)CCC4 | 24 | 57* | 65 | nt
CCOC(=O)C(NC(C)=O)C(OC(C)=O)c1cccc(N(CCO)CCO)c1 (configuration not stated) | -3 | -6 | 126 | -3
Cc1ccc(NCc2nnc(SCC(=O)OC3CCCCC3)o2)c(C)c1 | -3 | -6 | 99 | 11
O=C(CSc1ncnc2c1oc1ccccc12)Nc1ccccc1C(F)(F)F | 29 | 23 | 721*[fluorescence artefact?] | nt
O=C(NC1CCCCC1)N(Cc1cc2cc3c(cc2[nH]c1=O)OCCO3)C1CCCCC1 | -7 | 8 | 87 | -1
Cc1cccc(NC(=O)CCCN2C(=O)c3cccc4cccc(c34)C2=O)c1 | nt | nt | nt | 0
CCn1c(=O)cc(OCC(=O)Nc2cccnc2)c2ccccc21 | -26 | -26 | 107 | -3
COc1cc(C(=O)Nc2ccccc2-c2nnn(CC(N)=O)n2)cc(OC)c1OC | nt | nt | nt | 2
CC(C)CC(c1nnnn1Cc1ccccc1)N1CCC(C(N)=O)CC1 (configuration not stated) | -12 | -6 | 210*[fluorescence artefact?] | -1
CCOC(=O)c1c(C)[nH]c2cc(Br)c(O)cc12 | -10 | -1 | 110 | nt
N#Cc1cc2ccccc2nc1SCC(=O)Nc1ccc(S(=O)(=O)N2CCCC2)cc1 | 23 | 16 | 289*[fluorescence artefact?] | -7
Cc1ccccc1NC(=O)CSc1nnc(-c2ccco2)c(-c2ccco2)n1 | 72* | 71* | 58 | 15
Cn1c(=O)oc2cc(S(=O)(=O)Nc3cccc(F)c3)ccc21 | -2 | 0 | 196 | nt
N#Cc1nc(-c2ccc(OCc3ccccc3)cc2)oc1NCCN1CCOCC1 | 8 | 11 | 235*[fluorescence artefact?] | 7
Cc1ccc(Nc2ccccc2)cc1 | -9 | -11 | 115 | -2
CCn1c(=NC(=O)c2ccc(N3C(=O)CCC3=O)cc2)sc2c(OC)ccc(OC)c21 | 22 | 33 | 403* | 6
COc1ccc(S(=O)(=O)NCCc2csc(-c3cccnc3)n2)cc1 | -2 | -5 | 115 | -2
O=C(Nc1ccc(C2CCCCC2)cc1)C1CCCN(c2ncccn2)C1 (configuration not stated) | -1 | 16 | 223*[fluorescence artefact?] | nt
O=c1c2ccccc2nc(SCc2cc(F)cc3c2OCOC3)n1Cc1ccco1 | 17 | 23 | 227*[fluorescence artefact?] | 0

Screens deposited in PubChem by several laboratories.
